Measured values reported in PubChem BioAssay AID1567 (National Center for Advancing Translational Sciences (NCATS), 2009).
Results filed as inconclusive are left out. A call without a number means that no potency is given here. Activity calls are given as the source filed them. Calls come from the whole dose curve; as a rule, active = well fitted inhibition curve with a large enough effect; inconclusive = small, poorly fitted or top-dose-only effect, or effect the other way; inactive = no such curve, though single readings can be large or run the other way.

Target: Thyroid hormone receptor beta (Homo sapiens) (UniProt P10828)
Assay: Cell-based Gene Reporter Secondary Assay to Characterize qHTS Inhibitors of the Interaction of Thyroid Hormone Receptor and Steroid Receptor Coregulator 2
Settings: WRO cells TRbeta TRE-luciferase, T3-stimulated, 16 h; series mostly up to 29.9 µM
Text: NIH Molecular Libraries Probe Production Network [MLPCN] NIH Chemical Genomics Center [NCGC] MLPCN Grant: DK058080 Assay Provider: R. Kip Guy, St. Jude Children's Research Hospital NCGC Assay Overview: Thyroid receptor (TR) regulates many homeostatic processes including basal metabolism, cardiovascular function, body weight, and lipid trafficking. TR modulators are potential therapeutics for obesity and hyperlipidemias but current thyroid analogs have undesirable side effects, particularly cardiac stimulation. This secondary assay characterized selected actives identified in the qHTS for Inhibitors of the Interaction of Thyroid Hormone Receptor and Steroid Receptor Coregulator 2. The human follicular thyroid carcinoma cell line WRO (kindly provided by Dr. M. D. Ringel) stably expresses TRbeta and a luciferase reporter gene fused to TR response element. The addition of T3 ligand elevates expression of the TRE luciferase reporter. This assay measures the transcriptional activity of compounds.
NCGC Assay Protocol Summary: Cells were maintained in RPMI 1640 culture medium supplemented with 10% heat-inactivated FBS, 0.33 mg/ml hygromycin, 0.33 mg/ml geneticin, 50 units/ml penicillin, 50 ug/ml streptomycin. […] Following incubation, plates were equilibrated at ambient temperature for 30 min, 30 ul of Bright-Glo (Promega) was added and luminescence was detected by an EnVision (PerkinElmer).

Chain of Thyroid hormone receptor beta (Homo sapiens) (P10828 whole entry, looked up): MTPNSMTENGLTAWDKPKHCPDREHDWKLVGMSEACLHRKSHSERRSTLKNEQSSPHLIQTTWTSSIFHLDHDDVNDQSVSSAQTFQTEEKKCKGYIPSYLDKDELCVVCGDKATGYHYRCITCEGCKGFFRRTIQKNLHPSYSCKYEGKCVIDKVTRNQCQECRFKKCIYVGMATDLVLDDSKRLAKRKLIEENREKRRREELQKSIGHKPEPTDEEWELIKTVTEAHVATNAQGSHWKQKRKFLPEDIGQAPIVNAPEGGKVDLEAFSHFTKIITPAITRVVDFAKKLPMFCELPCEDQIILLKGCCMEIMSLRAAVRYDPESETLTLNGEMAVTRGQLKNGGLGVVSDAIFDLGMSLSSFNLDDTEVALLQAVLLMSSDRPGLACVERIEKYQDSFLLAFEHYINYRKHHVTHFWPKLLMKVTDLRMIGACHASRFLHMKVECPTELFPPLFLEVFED

SMILES | Potency
COP(=S)(OC)Oc1ccc([N+](=O)[O-])cc1 | 3.98 µM (active)
CCCCCn1c(N)c(C(=O)NCc2cccs2)c2nc3ccccc3nc21 | inactive
